Screening data deposited in PubChem BioAssay by National Center for Advancing Translational Sciences (NCATS).
TGFb inhibitor – blocks TGF-b signaling; HepG2 CAGA-GFP TGF-b/SMAD3 reporter, GFP fluorescence, 18 h; TGF-beta stimulated, 500 pg/mL final; 1.2% of 410,000 active; Potency, µM (top dose mostly 46.1 µM), hits mostly inhibitors; note: nearly all actives have a fitted effect of over 65% in size
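Per well, imaged GFP fluorescence of HEPG2 CAGA-GFP cells gives the signal; cells get compound, then TGF-beta (500 pg/mL final), 18 h at 37 degrees C; %Activity versus -TGF-beta and +DMSO controls.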
mIDH1 inhibitor – blocks human mutant IDH1 R132H enzyme; IDH1-R132H enzyme, NADPH consumption, diaphorase/resazurin fluorescence; Potency, µM (series often up to 76.6 µM), most hits filed as inhibitors; 0.093% of 390,000 active; AID 602179; note: nearly all actives have a fitted effect of over 65% in size
Target sequence (O75874 whole entry R132H, stated change not applied): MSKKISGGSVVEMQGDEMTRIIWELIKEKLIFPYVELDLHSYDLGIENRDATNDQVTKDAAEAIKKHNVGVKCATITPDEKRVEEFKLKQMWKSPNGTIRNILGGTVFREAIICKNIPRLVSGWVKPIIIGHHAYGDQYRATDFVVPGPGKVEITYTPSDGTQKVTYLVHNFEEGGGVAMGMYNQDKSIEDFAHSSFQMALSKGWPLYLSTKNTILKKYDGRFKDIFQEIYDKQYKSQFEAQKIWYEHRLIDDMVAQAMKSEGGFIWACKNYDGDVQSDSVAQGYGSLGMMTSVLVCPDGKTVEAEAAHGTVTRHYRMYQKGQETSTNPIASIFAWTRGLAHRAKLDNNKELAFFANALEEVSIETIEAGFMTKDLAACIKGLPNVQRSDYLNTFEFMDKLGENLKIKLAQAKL
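IDH1-R132H (0.5 ug/mL dispensed) in pH 7.5 Tris buffer was preincubated 30 min with compound, then given a substrate mix of 0.016 mM NADPH and 2 mM alpha-KG for 80 min at room temperature; remaining NADPH was read by diaphorase/resazurin fluorescence.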
LDHA block – inhibitors of human lactate dehydrogenase A; P00338; purified LDHA, NADH/diaphorase-resazurin fluorescence; active compounds read low; activity change, % (values are at about 110 or 230 µM); 0.15% of 480,000 active; AID 1347041; in the data active = activity change below about -30%; inconclusive = mostly about -25% to -30%
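LDH5 2 nM; NADH 0.06 mM, pyruvate 0.2 mM; 200 mM Tris pH 7.4, EDTA, Tween-20; 5 min RT. Detection: diaphorase 0.133 mg/mL + resazurin 37 µM, fluorescence ex540/em590 at 0 and 20 min; normalized to enzyme-free and DMSO wells.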
HepG2 viability – HepG2 cytotoxicity, counter-screen for TGF-b inhibitors; 0.76% of 410,000 active; HepG2 CAGA-GFP viability, ATP luminescence, 18 h; Potency, µM (titrated, usually from 46.1 µM), usual class: cytotoxic
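CellTiter-Glo luminescence gave cytotoxicity after 18 hours at 37 degrees C. The cells were HepG2 CAGA-GFP in 1% FBS DMEM, stimulated with 500 pg/mL TGF-beta after compound addition. %Activity was normalised to no-cell wells (complete cell-killing) and DMSO (no toxicity), and curves were fitted and classified.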
ATXN2 expr inh – ATXN2 expression inhibition; Potency, µM (series often up to 57 µM), actives largely listed as inhibitors; 0.72% of 360,000 active; HEK-293 ATXN2-luciferase reporter, luminescence, 24 h; note: nearly all actives have a fitted effect of over 55% in size
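ATXN2-luciferase reporter cells (luciferase flanked by upstream and downstream ATXN2 gene portions) were treated 24 h at 37 °C with compounds at up to 57 uM. SteadyGlo luminescence gave expression; GF-AFC fluorescence gave viability.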
ATXN viability – viability counter-screen for ATXN expression inhibitors; 0.49% of 400,000 active; Potency, µM (top dose mostly 56.7 µM), hits mostly cytotoxic; S2 cells (HEK-293 line with an ATXN2-luciferase reporter) viability, CellTiter-Fluor protease fluorescence, 24 h; note: nearly all actives have a fitted effect of over 40% in size
Each line names hits and unclear results; the compound was inactive in the other large screens; ! = not confirmed by another sample. A selection: hits, their analogues and other compounds. The true share with any hit is near 2.2%. Unless noted, calls come from the whole dose curve; as a rule, active = well fitted curve in the direction sought with a large enough effect; inconclusive = small, poorly fitted or top-dose-only effect, or another doubt; inactive = no such curve, though single readings can be large; an effect the other way counts as inactive or inconclusive.

COc1ccc(NS(=O)(=O)c2ccc(OC)c(OC)c2)cc1OC	TGFb inhibitor inconclusive
CCCCCn1c2c(c(=N)c3ccccc31)CCC2	TGFb inhibitor inconclusive, ATXN2 expr inh inconclusive
CN(C)C(=O)CCc1ccc2c3c([nH]c2c1)[C@]1(CCC2CCCC2)[C@@H](C(=O)N2CCOCC2)C[C@H](CC(=O)NCCCn2ccnc2)C(=O)N1CC3	none
COc1ccc(-c2cccc([C@H]3[C@@H]4C=CCC[C@@]4(C)C(=O)N3Cc3ccccc3)c2)cc1	TGFb inhibitor inconclusive, ATXN2 expr inh inconclusive
COc1ccc(CCC(=O)NCCc2cn3c(C)csc3n2)cc1	none
Cc1ccc(C)c(N2CCN(CCCNC(=O)Cn3c(-c4cccs4)cc4ccccc43)CC2)c1	TGFb inhibitor 13µM, ATXN2 expr inh 25µM, ATXN viability inconclusive
CN(c1ccc(O)cc1)c1nc(O)c(C2=c3ccccc3=NC2=O)s1	TGFb inhibitor inconclusive, ATXN viability 28.2µM (no result: ATXN2 expr inh)
COc1ccc(NC(C)=O)cc1S(=O)(=O)N1CCN(C(=O)c2ccccc2F)CC1	none
O=C(CCS(=O)(=O)c1nc(-c2ccc3c(c2)OCO3)cc(C(F)(F)F)n1)Nc1ccc(F)c(Cl)c1	TGFb inhibitor 20µM, HepG2 viability 13µM (no result: ATXN2 expr inh, ATXN viability)
CCOC(=O)c1ccc(CN(Cc2ccc(C)cc2)S(=O)(=O)c2ccc(F)c(C(=O)Nc3ccc(C)c(F)c3)c2)cc1	none (no result: ATXN2 expr inh, ATXN viability)
CC(=NNC(=S)N1CCC1)c1ccccn1	TGFb inhibitor inconclusive, ATXN2 expr inh 0.034µM!, ATXN viability inconclusive
CC(C(=O)N1CCCc2ccccc21)N1CCN(c2ccccn2)CC1 (configuration not stated)	LDHA block -38
CCS(=O)(=O)N1Cc2ccccc2CC1C(=O)Nc1nc2ccc(C)cc2s1 (configuration not stated)	none
CCOc1ccc(NC(=O)N2CCC(NC(=O)C(Cc3ccc(OC)c(OC)c3)NC(C)=O)CC2)cc1 (configuration not stated)	none
Cc1ccccc1S(=O)(=O)N1[C@@H](c2ccc(Br)cc2)C(C(=O)O)=CC[C@H]1c1ccc(Cl)cc1	TGFb inhibitor 17.8µM, ATXN viability inconclusive
O=C(NC1CCCCCC1)c1c2c(nc3ccccc13)CCN(Cc1ccccc1)C2	ATXN viability inconclusive
CC(C)c1ccc(NC(=O)Nc2nc(C(N)c3ccccc3)cs2)cc1 (configuration not stated)	TGFb inhibitor 11µM, HepG2 viability 11µM, ATXN2 expr inh inconclusive (no result: mIDH1 inhibitor, ATXN viability)
CCN(CC)CCN1C(=O)/C(=C\c2ccc(Cl)c([N+](=O)[O-])c2)SC1=Nc1ccc(OC)cc1	TGFb inhibitor inconclusive, HepG2 viability 20µM, ATXN2 expr inh 32µM (no result: ATXN viability)
O=C(c1ccc(-c2ccccc2Cl)o1)N1CCCC(C(F)(F)F)C1 (configuration not stated)	none (no result: ATXN2 expr inh)
COc1ccccc1N1CCN(CC(=O)N2CCCC2)CC1	LDHA block -37.2
CC(=O)c1c(C)[nH]c(C(=O)OCC(=O)Nc2ccc(Cl)c(S(=O)(=O)N(C)C)c2)c1C	TGFb inhibitor inconclusive, ATXN viability 13µM (no result: ATXN2 expr inh)
Cn1c(=O)c2cc(NC(=O)NCc3ccc(F)cc3)ccc2n1Cc1cccc(C(F)(F)F)c1	none (no result: mIDH1 inhibitor)
Cc1ccc(Cn2c(=N)n(CC(O)COc3ccccc3)c3ccccc32)cc1 (configuration not stated)	TGFb inhibitor inconclusive, HepG2 viability 2.82µM
O=C(COC(=O)c1n[nH]c(=O)c2ccccc12)Nc1ccccc1	none
COC(=O)c1cnn(-c2cc(Oc3ccccc3)ncn2)c1N	none
Cc1cc(C)nc(N/N=C/c2sccc2C)n1	none
CC(C)(C)n1nnnc1C(CCc1ccccc1)N1CCN(C/C=C/c2ccccc2)CC1 (configuration not stated)	TGFb inhibitor inconclusive, ATXN viability inconclusive (no result: mIDH1 inhibitor)
Cn1c(C(=O)N2CCN(c3ccc(Cl)cc3)CC2)cc2c(=O)[nH]c3ccccc3c21	none
O=C(CNC(=O)c1cccc(F)c1)N/N=C/c1cccnc1	none (no result: ATXN2 expr inh)
CC(C)Cn1cnc2c(c(-c3ccccc3)c(-c3ccccc3)n2Cc2ccco2)c1=N	TGFb inhibitor inconclusive, HepG2 viability 12.6µM, ATXN viability inconclusive
Cc1ccc2nc(CSc3nc(C)ccc3C#N)[nH]c2c1	ATXN2 expr inh 2.24µM (no result: ATXN viability)
O[C@@H]1CN(Cc2cccs2)[C@@H](c2ccc(Cl)cc2)C[C@H]1n1cc(-c2ccc(F)cc2)nn1	TGFb inhibitor inconclusive, LDHA block -30, ATXN viability inconclusive
CCCS(=O)(=O)N1CCN=C1SCc1cccc2ccccc12	none (no result: ATXN2 expr inh)
CC1(C)CCC2=C(O1)c1ccccc1C(=O)C2=O	TGFb inhibitor 3.16µM, HepG2 viability 3.98µM, ATXN2 expr inh 27.3µM (no result: mIDH1 inhibitor, ATXN viability)
Cc1ccccc1SCC(=O)NCCCn1ccnc1	none
C=C(CN(C)C)C(=O)c1cc(C)ccc1C	TGFb inhibitor 2.51µM, ATXN2 expr inh 10.6µM, ATXN viability 10.6µM
Cc1ccc(NC(=S)N=Nc2c(O)[nH]c3ccccc23)cc1	TGFb inhibitor 4µM, ATXN2 expr inh inconclusive, ATXN viability inconclusive
COc1ccc(NC(=O)C2CCCN(C(=O)c3cnn(-c4ccc(F)cc4)c3-n3cccc3)C2)cc1 (configuration not stated)	ATXN viability inconclusive
CCOC(=O)c1c(C)oc2ccc(N(C(=O)c3ccncc3)S(=O)(=O)c3ccc(F)cc3C)cc12	TGFb inhibitor inconclusive, HepG2 viability 14.1µM, ATXN2 expr inh inconclusive, ATXN viability inconclusive
